Several values for one entry are separate records, joined by “and”; a condition that tells them apart may be missing. Equal entries are not always repeated. Some structures have more than one record in an assay (separate samples or runs), and their calls can disagree. Activity calls are given as the source filed them. The calls were made as follows: active = hit-call score of the fitted dose curve at least 0.9, where 1 is the maximum; inactive = score below 0.9.
Columns and labels:
[1] = ATG_GRE_CIS: Attagene CIS-FACTORIAL HepG2 Assay for human Glucocorticoid Response Elements (GRE) (AID 2282947); conditions: HepG2 GRE cis-reporter, Attagene multiplex mRNA; AC50: actives raise or lower the signal unless noted; outcome: actives raise or lower the signal unless noted
Method in brief: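 Transient MRTU transfection of human HepG2 liver cells; cis-regulated reporters report endogenous factors. 24 h dosing → RNA isolation → RT-PCR → 6-FAM primer extension → HpaI cut → CE fragment analysis. Bidirectional fit, DMSO negative control.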

[2] = ATG_ISRE_CIS: Attagene CIS-FACTORIAL HepG2 Assay for human Interferon Regulatory Factor 1 (IRF1) binding to an Interferon-Stimulated Response Element (ISRE) (AID 2282948); conditions: HepG2 ISRE cis-reporter (Attagene), mRNA transcription readout; actives raise or lower the signal
Method in brief: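 Cell-based cis-reporter assay; HepG2; 24 h exposure; reporter mRNA by RT-PCR plus capillary electrophoresis fluorescence; activity in either direction scored relative to DMSO.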

[3] = ATG_M_32_CIS: Attagene CIS-FACTORIAL HepG2 Assay for M32 Transcription Factor (Internal Marker) (AID 2282949); conditions: HepG2 Attagene cis-factorial M32 reporter, mRNA; actives raise or lower the signal;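 also: background control marker of the multiplexed CIS panel rather than a real target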
Method in brief: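 HepG2 cells transiently transfected with multiplexed cis-regulated reporter units, dosed 24 h. Reporter mRNA quantified by RT-PCR, 6-FAM labelling, HpaI digestion and capillary electrophoresis; bidirectional fit vs DMSO.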

[4] = ATG_M_06_CIS: Attagene CIS-FACTORIAL HepG2 Assay for M06 Transcription Factor (Internal Marker) (AID 2282950); conditions: HepG2 Attagene CIS-FACTORIAL M06 internal marker reporter; actives raise or lower the signal
Method in brief: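 Steps: transfect HepG2 with multiplexed cis-element reporter constructs; dose chemical 24 h; extract RNA with DNase treatment; reverse-transcribe, PCR-amplify, 6-FAM label, HpaI digest; separate fragments by capillary electrophoresis. Activity fitted both directions versus DMSO.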

[5] = molecular target: Hypoxia-inducible factor 1-alpha (Homo sapiens) (UniProt Q16665); assay: ATG_HIF1a_CIS: Attagene CIS-FACTORIAL HepG2 Assay for human Hypoxia Inducible Factor 1 (HIF1A) (AID 2282951); conditions: HepG2 Attagene cis-factorial HIF1a reporter transcription; actives raise or lower the signal
Method in brief: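 RT-PCR/capillary electrophoresis fluorescence readout of reporter transcripts from endogenous-TF-driven cis elements in transfected HepG2 cells, 24 h exposure; activity fitted in both directions against DMSO controls.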

[6] = molecular target: Hepatocyte nuclear factor 6 (Homo sapiens) (UniProt Q9UBC0); assay: ATG_HNF6_CIS: Attagene CIS-FACTORIAL HepG2 Assay for human Hepatocyte Nuclear Factor 6 (HNF6) (AID 2282952); conditions: HepG2 Attagene cis-factorial HNF6 reporter transcription; actives raise or lower the signal
Method in brief: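 Reporter mRNA induction or loss in HepG2 after 24 h exposure; transient cis-MRTU transfection; fragments quantified by capillary electrophoresis; bidirectional analysis, DMSO as negative control.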

[7] = molecular target: Heat shock factor protein 1 (Homo sapiens) (UniProt Q00613); assay: ATG_HSE_CIS: Attagene CIS-FACTORIAL HepG2 Assay for human Heat Shock Transcription Factor 1 (HSE) (AID 2282953); conditions: HepG2 HSE cis-reporter, Attagene RNA transcription; actives raise or lower the signal
Method in brief: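 Cells were transfected with cis-element-driven reporter constructs, dosed for 24 h, then total RNA was reverse-transcribed and reporter cDNA amplified, FAM-labelled and digested with HpaI. Fragments were resolved by capillary electrophoresis; gain or loss was fitted against DMSO.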

[8] = ATG_MRE_CIS: Attagene CIS-FACTORIAL HepG2 Assay for human Metal Responsive Element (MRE) (AID 2282954); conditions: HepG2 MRE cis-reporter transcription, Attagene multiplex; actives raise or lower the signal
Method in brief: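 Transient MRTU transfection of HepG2 (FuGene 6); 24 h dosing; total RNA → oligo(dT) RT, PCR, 6-FAM primer extension, HpaI cut, CE. Bidirectional fit vs DMSO.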

[9] = ATG_PBREM_CIS: Attagene CIS-FACTORIAL HepG2 Assay for human Phenobarbital-responsive Enhancer Module (PBREM) (AID 2282955); conditions: HepG2 PBREM cis-reporter, Attagene multiplexed transcription; actives raise or lower the signal
Method in brief: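 Reporter mRNA read by RT-PCR, 6-FAM primer extension, HpaI digestion and capillary electrophoresis. Transfected HepG2 cells, 24 h compound exposure. Gain or loss of signal fitted bidirectionally relative to DMSO baseline.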

[10] = molecular target: Paired box protein Pax-6 (Homo sapiens) (UniProt P26367); assay: ATG_Pax6_CIS: Attagene CIS-FACTORIAL HepG2 Assay for human Paired Box 6 (PAX6) (AID 2282956); conditions: HepG2 CIS-FACTORIAL PAX6 reporter transcription, RNA readout; actives raise or lower the signal
Method in brief: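 Multiplexed cis-reporter HepG2 system; 24 h treatment; reporter mRNA read by RT-PCR/CE fluorescence; bidirectional fit vs DMSO.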

Measured: AC50

Hepatocyte nuclear factor 6 (Homo sapiens), sequence (Q9UBC0 whole entry, looked up, the tested form may be a part): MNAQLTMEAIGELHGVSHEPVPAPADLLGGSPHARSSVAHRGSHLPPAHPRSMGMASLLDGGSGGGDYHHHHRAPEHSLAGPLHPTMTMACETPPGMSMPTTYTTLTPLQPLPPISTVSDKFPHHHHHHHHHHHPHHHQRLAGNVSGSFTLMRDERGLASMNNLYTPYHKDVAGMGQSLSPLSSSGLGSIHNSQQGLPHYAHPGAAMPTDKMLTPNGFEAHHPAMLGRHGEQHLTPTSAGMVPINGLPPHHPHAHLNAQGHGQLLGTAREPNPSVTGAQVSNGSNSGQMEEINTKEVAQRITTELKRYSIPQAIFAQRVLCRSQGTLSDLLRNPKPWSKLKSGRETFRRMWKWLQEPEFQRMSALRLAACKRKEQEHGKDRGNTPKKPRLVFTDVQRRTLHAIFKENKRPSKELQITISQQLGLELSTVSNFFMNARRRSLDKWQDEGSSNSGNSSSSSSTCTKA
Hypoxia-inducible factor 1-alpha (Homo sapiens), sequence (Q16665 whole entry, looked up): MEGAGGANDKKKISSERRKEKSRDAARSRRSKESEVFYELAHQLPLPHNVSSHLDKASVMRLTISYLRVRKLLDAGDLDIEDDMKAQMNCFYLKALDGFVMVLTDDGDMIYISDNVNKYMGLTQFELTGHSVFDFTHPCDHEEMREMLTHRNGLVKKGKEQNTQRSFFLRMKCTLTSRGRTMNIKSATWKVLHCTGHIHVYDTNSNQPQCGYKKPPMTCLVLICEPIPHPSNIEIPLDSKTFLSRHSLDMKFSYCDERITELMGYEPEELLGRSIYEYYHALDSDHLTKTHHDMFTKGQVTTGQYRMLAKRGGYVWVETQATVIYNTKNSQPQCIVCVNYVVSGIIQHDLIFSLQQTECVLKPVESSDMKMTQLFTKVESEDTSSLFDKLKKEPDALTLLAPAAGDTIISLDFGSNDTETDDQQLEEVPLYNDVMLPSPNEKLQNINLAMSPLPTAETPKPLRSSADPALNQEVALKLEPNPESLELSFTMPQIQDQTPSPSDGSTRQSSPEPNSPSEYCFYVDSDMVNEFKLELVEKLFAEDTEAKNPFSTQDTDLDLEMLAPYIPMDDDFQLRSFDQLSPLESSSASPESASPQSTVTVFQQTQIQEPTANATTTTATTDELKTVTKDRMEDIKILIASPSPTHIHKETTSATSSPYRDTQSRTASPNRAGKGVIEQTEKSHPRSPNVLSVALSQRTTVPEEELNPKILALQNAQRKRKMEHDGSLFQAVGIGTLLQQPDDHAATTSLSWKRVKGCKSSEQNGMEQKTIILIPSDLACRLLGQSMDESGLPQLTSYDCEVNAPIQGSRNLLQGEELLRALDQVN
Paired box protein Pax-6 (Homo sapiens), sequence (P26367 whole entry, looked up): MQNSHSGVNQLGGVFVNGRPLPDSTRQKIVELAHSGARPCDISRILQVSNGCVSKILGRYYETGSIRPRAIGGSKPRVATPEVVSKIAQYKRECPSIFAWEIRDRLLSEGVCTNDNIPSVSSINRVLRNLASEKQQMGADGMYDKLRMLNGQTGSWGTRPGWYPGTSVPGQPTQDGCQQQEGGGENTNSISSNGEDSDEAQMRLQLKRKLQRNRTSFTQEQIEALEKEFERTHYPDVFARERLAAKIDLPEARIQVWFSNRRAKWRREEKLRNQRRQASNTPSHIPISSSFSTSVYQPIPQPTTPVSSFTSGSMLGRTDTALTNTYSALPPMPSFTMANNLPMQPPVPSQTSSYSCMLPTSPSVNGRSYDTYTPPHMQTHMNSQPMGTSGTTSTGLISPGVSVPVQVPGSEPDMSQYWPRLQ
Heat shock factor protein 1 (Homo sapiens), sequence (Q00613 whole entry, looked up, the tested form may be a part): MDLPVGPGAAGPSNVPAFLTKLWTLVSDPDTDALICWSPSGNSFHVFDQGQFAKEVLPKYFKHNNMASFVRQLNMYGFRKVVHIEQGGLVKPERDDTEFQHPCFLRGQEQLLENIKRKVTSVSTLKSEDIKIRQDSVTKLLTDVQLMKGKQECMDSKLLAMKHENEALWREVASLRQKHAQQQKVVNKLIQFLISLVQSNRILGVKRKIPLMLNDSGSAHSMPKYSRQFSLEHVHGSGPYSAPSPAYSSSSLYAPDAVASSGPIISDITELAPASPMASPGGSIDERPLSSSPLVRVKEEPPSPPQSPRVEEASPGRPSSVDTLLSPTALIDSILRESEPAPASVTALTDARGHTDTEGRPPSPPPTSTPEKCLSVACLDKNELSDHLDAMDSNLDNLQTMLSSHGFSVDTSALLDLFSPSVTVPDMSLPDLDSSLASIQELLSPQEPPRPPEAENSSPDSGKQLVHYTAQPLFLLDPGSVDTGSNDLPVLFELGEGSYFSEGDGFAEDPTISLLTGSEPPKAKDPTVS

C=CC(=C)CC/C=C(\C)CCC=C(C)C
inactive: all assays above

C[N+](C)(CCCNS(=O)(=O)CCC(F)(F)C(F)(F)C(F)(F)C(F)(F)C(F)(F)C(F)(F)F)CC(=O)[O-]
inactive: all assays above

Cc1ccc(C(=O)c2ccccc2)cc1
inactive: all assays above

O=C(O)C(F)(F)OC(F)(F)C(F)(F)OC(F)(F)C(F)(F)OC(F)(F)C(F)(F)C(F)(F)C(F)(F)F
active: [2] 24.6 µM and 26 µM | [5] 28.2 µM | [6] 70.1 µM | [7] 23.7 µM | [8] 31.4 µM and 28.9 µM | [10] 25.9 µM and 29.1 µM
inactive: [1] | [3] | [4] | [5] | [6] | [7] | [9]

CN(C)c1ccc(C(=C2C=CC(=[N+](C)C)C=C2)c2ccccc2)cc1
inactive: [1] | [3] | [4] | [5] | [6] | [9]
active: [2] 1.34 µM and 1.85 µM | [6] 8.34 µM | [7] 1.46 µM and 1.26 µM | [8] 1.46 µM and 1.3 µM | [10] 1.43 µM and 1.44 µM

NC(=NCCCCCCN=C(N)/N=C(\N)Nc1ccc(Cl)cc1)/N=C(\N)Nc1ccc(Cl)cc1
active: [1] 23.2 µM and 25.6 µM | [2] 5.9 µM and 6.55 µM | [3] 23.4 µM and 23.8 µM | [6] 25.7 µM | [8] 2.62 µM and 2.68 µM and 1.87 µM | [9] 4.31 µM
inactive: [1] | [2] | [3] | [4] | [5] | [6] | [7] | [9] | [10]

CC(C)C=O
active: [5] 157 µM
inactive: [1] | [2] | [3] | [4] | [5] | [6] | [8] | [9] | [10]

O=CC(F)(F)C(F)(F)C(F)(F)F
inactive: all assays above

CC(C)(C)c1ccc(O)c(O)c1
inactive: [1] | [2] | [3] | [4] | [5] | [6] | [9] | [10]
active: [5] 26.1 µM and 25.9 µM and 25.5 µM | [7] 133 µM [middle of 5 runs] | [10] 99.1 µM and 57.3 µM

COC(=O)CC(C(C)=O)C(=O)OC (stereo not given)
inactive: all assays above

Source: PubChem BioAssay (EPA / NIEHS)
